Data taken from PubChem BioAssay AID588492 (Sanford-Burnham Center for Chemical Genomics, 2011).
Among all 360,000 compounds or so, about 2,300 (0.64%) were called active. What follows is part of a selection rich in actives, with near analogues and random picks from the rest. Values without a mark were called inactive.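 How the source made its calls: active means compounds giving at least 50% protection of heart cells from peroxide-induced death in the single-dose screen, raw or plate-pattern-corrected value; inactive means the rest.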

test: H9c2 cardiomyocyte survival under peroxide injury – uHTS, H9c2 cells, ATPLite luminescence, primary screen (AID 588492); conditions: H9c2 cardiomyocytes, 2 h, at 20 µM, hits give high values;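 further: 0% = DMSO wells with peroxide and 100% = DMSO wells without peroxide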

Structure (SMILES)	protection from H2O2 cell death
CCOC(=O)c1ccc(NC(=O)c2nc[nH]c2C(=O)NCc2ccccc2)cc1	21.8%
Cc1nc(C)c(-c2nnc(-c3cccc(S(=O)(=O)N(C)C)c3)o2)cc1C(=O)NN	-1.4%
O=C(NCCN1C(=O)S/C(=C\c2cccnc2)C1=O)c1ccc(S(=O)(=O)N2CCCC2)cc1	0.9%
Cc1cc(C)c(C(N)=O)c(Cl)n1	0.4%
O=C(Cn1[nH]c(=O)c2ccccc2c1=O)Nc1cccc(-c2nnc3n2CCCCC3)c1	23.4%
Cn1c(C(=O)NCCN2CCc3ccccc3C2)cc2c(=O)[nH]c3ccccc3c21	19.2%
CCC(=O)Oc1cccc(C(=O)Nc2ccc(-c3nnc(-c4ccco4)o3)cc2)c1	77.3% (active)
CCOc1ncccc1C(=O)N(CC)CC(=O)Nc1ccc(NC(C)=O)cc1	-4.3%
COC(=O)c1noc(C)c1-c1ccnn1C(=O)c1ccc(Cl)cc1	3.5%
Cc1nc2c(-c3ccc(F)cc3)c(C)nn2c(C)c1CCC(=O)NCc1ccco1	2.6%
COc1cccc(-c2cnc3c(NC(C)=O)cc(-c4cccc(NC(C)=O)c4)cn23)c1	41.9%
COc1ccc(-c2[nH]ncc2CN(C)Cc2cccnc2)c(F)c1	-2.7%
CO/N=C(/CS(=O)(=O)c1ccc(Br)cc1)c1ccc(OC)cc1	-11.9%
Clc1ccc(C2=CSC3=Nc4cccc5cccc(c45)N23)cc1	-4.9%
Cc1nc2ccccc2n1CC(=O)N/N=C/c1cccs1	-3.1%
CCOC(=O)Cc1csc(SCc2cc(=O)oc3cc(O)ccc23)n1	55.7% (active)
CN(Cc1c(F)cccc1Cl)C(=O)COC(=O)Cn1cnc2ccccc2c1=O	-4%
CCOc1ccc2[nH]c(=O)c(CN(CCCO)S(=O)(=O)c3ccc(F)cc3)cc2c1	18.6%
CCOC(=O)CNC(=O)CSc1ccc2nnc(-c3cccnc3)n2n1	-2.8%
c1ccc(-c2cc(-c3nnc4sc(-c5ccccn5)nn34)[nH]n2)cc1	63.3% (active)
COc1cc(/C=N/NC(=O)c2ccccc2)ccc1OS(=O)(=O)c1ccccc1	81.8% (active)
COc1ccc(S(=O)(=O)/N=C2\C=C(NS(=O)(=O)c3ccccc3)C(=O)c3ccccc32)cc1	-11.4%
O=C(NCCc1ccc(Cl)cc1)c1cccc(N2CCCC2=O)c1	-1.2%
CC(C)c1nnc(NC(=O)C2CC(=O)N(CCc3ccc(F)cc3)C2)s1 (centres undefined)	-4.8%
